Each structure is given as a SMILES string. Structures can show the parent of a compound that is named as a salt. ± gives the standard deviation of the averaged measurements.

One test relates to E. coli TESEC Mtb DapB. Nature of the test: growth (OD600 after 10 h); higher = more growth (less inhibition). Particulars: arabinose induction (level): High; compound 0.1 mM; raw OD600 reference: median of DMSO wells […], cell-free background 0.041. The procedure: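 TESEC E. coli strains in which the native enzyme is deleted and replaced by arabinose-inducible Mtb Asd, DapB, CysH or TrpD, each grown in its selective medium. Strains were screened against the Prestwick library at 0.1 mM and 1% DMSO in 384-well format at low and high arabinose induction. Growth is read as OD600 after 10 h in triplicate.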
`Cc1ccccc1N1C(=O)c2cc(S(N)(=O)=O)c(Cl)cc2NC1C` (stereo not given) [Metolazone] displayed a growth of 0.199 ± 0.038.
Same read-out and setting: with `CN(C)C/C=C(/c1ccc(Br)cc1)c1cccnc1` [Zimelidine dihydrochloride monohydrate] the figure was 0.168 ± 0.0086; with `Cc1cn([C@H]2C[C@H](N=[N+]=[N-])[C@@H](CO)O2)c(=O)[nH]c1=O` [Zidovudine, AZT], 0.148 ± 0.0088.
As to `CC(C)Oc1ccc2c(=O)c(-c3ccccc3)coc2c1` [Ipriflavone], the growth is 0.191 ± 0.018.
As for `Cc1cccc(C)c1OCC(C)N` (stereo not given) [Mexiletine hydrochloride], the growth is 0.2 ± 0.013.
Still for that read-out and setting: with `Cc1c(N)c(=O)n(-c2ccccc2)n1C` [Ampyrone] the figure was 0.175 ± 0.0078.
`CC1CS(=O)(=O)CCN1/N=C/c1ccc([N+](=O)[O-])o1` (stereo not given) [Nifurtimox] displayed a growth of 0.188 ± 0.029.
The same measure, in the same setting: in the case of `CC(=C(CCO)SSCC1CCCO1)N(C=O)Cc1cnc(C)nc1N` (stereo in doubt) [Fursultiamine Hydrochloride] it was 0.195 ± 0.024; in that of `Cc1ccc(S(=O)(=O)NC(=O)NN2CC3CCCC3C2)cc1` (stereo not given) [Gliclazide], 0.212 ± 0.011.
`NS(=O)(=O)c1cc2c(cc1Cl)NC(C(Cl)Cl)NS2(=O)=O` (stereo not given) [Trichlormethiazide]: the growth was found to be 0.191 ± 0.0022.
Same read-out and setting: in the case of `CC[C@H]1OC(=O)[C@H](C)[C@@H](O[C@H]2C[C@@](C)(OC)[C@@H](O)[C@H](C)O2)[C@H](C)[C@@H](O[C@@H]2O[C@H](C)C[C@H](N(C)C)[C@H]2O)[C@](C)(O)C[C@@H](C)[C@@H]2N[C@@H](COCCOC)O[C@H]([C@H]2C)[C@]1(C)O` [Dirithromycin] it was 0.0519 ± 0.0012; in that of `Nc1nnc(-c2cccc(Cl)c2Cl)c(N)n1` [Lamotrigine], 0.213 ± 0.015; in that of `CC1(C)S[C@@H]2[C@H](NC(=O)[C@H](N)c3ccccc3)C(=O)N2[C@H]1C(=O)O` [Ampicillin trihydrate], 0.205 ± 0.013.
In turn, `CC(C)(Oc1ccc(Cl)cc1)C(=O)O` [Clofibric acid] showed a growth of 0.199 ± 0.016.
Consider `COc1cc(C(=O)NCc2ccc(OCCN(C)C)cc2)cc(OC)c1OC` [Trimethobenzamide hydrochloride], for which the growth turned out to be 0.203 ± 0.021.
In the case of `C[C@@H]1C[C@H]2[C@@H]3C[C@H](F)C4=CC(=O)C=C[C@]4(C)[C@@]3(F)[C@@H](O)C[C@]2(C)[C@@]1(O)C(=O)CO` [Flumethasone], the growth came to 0.193 ± 0.011.
Same read-out and setting: in the case of `CC(Oc1c(Cl)cccc1Cl)C1=NCCN1` (stereo not given) [Lofexidine] it was 0.205 ± 0.013.
Same read-out and setting: in the case of `O=P(O)(O)C(O)(Cn1ccnc1)P(=O)(O)O` [Zoledronic acid hydrate] it was 0.193 ± 0.0053.
Still for that read-out and setting: in the case of `C#CCN(C)Cc1ccccc1` [Pargyline hydrochloride] it was 0.177 ± 0.0081.
In the case of `Cn1c(=O)c2c(ncn2C)n(C)c1=O` [Caffeine], the growth is 0.192 ± 0.01.

Still in this test, the particulars now being: arabinose induction (level): Low; compound 0.1 mM; raw OD600 reference: median of DMSO wells 0.227, cell-free background 0.041.
Molecule `Cc1ccccc1N1C(=O)c2cc(S(N)(=O)=O)c(Cl)cc2NC1C` (stereo not given) [Metolazone] had a growth of 0.254 ± 0.087.
Same read-out and setting: in the case of `CN(C)C/C=C(/c1ccc(Br)cc1)c1cccnc1` [Zimelidine dihydrochloride monohydrate] it was 0.261 ± 0.12; in that of `Cc1cn([C@H]2C[C@H](N=[N+]=[N-])[C@@H](CO)O2)c(=O)[nH]c1=O` [Zidovudine, AZT], 0.0825 ± 0.0056; in that of `CC(C)Oc1ccc2c(=O)c(-c3ccccc3)coc2c1` [Ipriflavone], 0.211 ± 0.039.
Same read-out and setting: in the case of `Cc1cccc(C)c1OCC(C)N` (stereo not given) [Mexiletine hydrochloride] it was 0.288 ± 0.071; in that of `Cc1c(N)c(=O)n(-c2ccccc2)n1C` [Ampyrone], 0.209 ± 0.011; in that of `CC1CS(=O)(=O)CCN1/N=C/c1ccc([N+](=O)[O-])o1` (stereo not given) [Nifurtimox], 0.251 ± 0.019.
`CC(=C(CCO)SSCC1CCCO1)N(C=O)Cc1cnc(C)nc1N` (stereo in doubt) [Fursultiamine Hydrochloride] returned a growth of 0.247 ± 0.012.
Molecule `Cc1ccc(S(=O)(=O)NC(=O)NN2CC3CCCC3C2)cc1` (stereo not given) [Gliclazide] returned a growth of 0.28 ± 0.042.
Same read-out and setting: with `NS(=O)(=O)c1cc2c(cc1Cl)NC(C(Cl)Cl)NS2(=O)=O` (stereo not given) [Trichlormethiazide] the figure was 0.246 ± 0.041; with `CC[C@H]1OC(=O)[C@H](C)[C@@H](O[C@H]2C[C@@](C)(OC)[C@@H](O)[C@H](C)O2)[C@H](C)[C@@H](O[C@@H]2O[C@H](C)C[C@H](N(C)C)[C@H]2O)[C@](C)(O)C[C@@H](C)[C@@H]2N[C@@H](COCCOC)O[C@H]([C@H]2C)[C@]1(C)O` [Dirithromycin], 0.052 ± 0.00061; with `Nc1nnc(-c2cccc(Cl)c2Cl)c(N)n1` [Lamotrigine], 0.132 ± 0.0074.
Take `CC1(C)S[C@@H]2[C@H](NC(=O)[C@H](N)c3ccccc3)C(=O)N2[C@H]1C(=O)O` [Ampicillin trihydrate]: the growth stood at 0.256 ± 0.051.
`CC(C)(Oc1ccc(Cl)cc1)C(=O)O` [Clofibric acid] yielded a growth of 0.251 ± 0.037.
Still for that read-out and setting: with `COc1cc(C(=O)NCc2ccc(OCCN(C)C)cc2)cc(OC)c1OC` [Trimethobenzamide hydrochloride] the figure was 0.253 ± 0.018; with `C[C@@H]1C[C@H]2[C@@H]3C[C@H](F)C4=CC(=O)C=C[C@]4(C)[C@@]3(F)[C@@H](O)C[C@]2(C)[C@@]1(O)C(=O)CO` [Flumethasone], 0.229 ± 0.014; with `CC(Oc1c(Cl)cccc1Cl)C1=NCCN1` (stereo not given) [Lofexidine], 0.206 ± 0.012.
Same read-out and setting: with `O=P(O)(O)C(O)(Cn1ccnc1)P(=O)(O)O` [Zoledronic acid hydrate] the figure was 0.279 ± 0.069; with `C#CCN(C)Cc1ccccc1` [Pargyline hydrochloride], 0.194 ± 0.0055; with `Cn1c(=O)c2c(ncn2C)n(C)c1=O` [Caffeine], 0.228 ± 0.044.

These data come from the supplement of paper PMC9262897, “Low-cost anti-mycobacterial drug discovery using engineered E. coli” (Nature Communications, 2022).
